Compound activity from PubChem BioAssay.
Only some compounds are listed: those with a hit (about 2.4% of all), similar ones and a draw of the others.
PERK inhibitor: human PERK inhibition, primary cell-based screen; CHO PERK-DD fusion, SEAP luminescence translation reporter; actives 0.17% (n = 220,000); inhibition, % at 5.6 µM;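 active = inhibition above the mean inhibition of all tested compounds plus 3 SD, set separately per screening campaign, cut at about 2.9% in these data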;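 also: PERK kinase domain activated by AP20187 dimerizer at 100 nM; 0% = DMSO with dimerizer and 100% = rapamycin at 8.4 µM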
Target sequence (Q9NZJ5 whole entry, looked up, the tested form may be a part): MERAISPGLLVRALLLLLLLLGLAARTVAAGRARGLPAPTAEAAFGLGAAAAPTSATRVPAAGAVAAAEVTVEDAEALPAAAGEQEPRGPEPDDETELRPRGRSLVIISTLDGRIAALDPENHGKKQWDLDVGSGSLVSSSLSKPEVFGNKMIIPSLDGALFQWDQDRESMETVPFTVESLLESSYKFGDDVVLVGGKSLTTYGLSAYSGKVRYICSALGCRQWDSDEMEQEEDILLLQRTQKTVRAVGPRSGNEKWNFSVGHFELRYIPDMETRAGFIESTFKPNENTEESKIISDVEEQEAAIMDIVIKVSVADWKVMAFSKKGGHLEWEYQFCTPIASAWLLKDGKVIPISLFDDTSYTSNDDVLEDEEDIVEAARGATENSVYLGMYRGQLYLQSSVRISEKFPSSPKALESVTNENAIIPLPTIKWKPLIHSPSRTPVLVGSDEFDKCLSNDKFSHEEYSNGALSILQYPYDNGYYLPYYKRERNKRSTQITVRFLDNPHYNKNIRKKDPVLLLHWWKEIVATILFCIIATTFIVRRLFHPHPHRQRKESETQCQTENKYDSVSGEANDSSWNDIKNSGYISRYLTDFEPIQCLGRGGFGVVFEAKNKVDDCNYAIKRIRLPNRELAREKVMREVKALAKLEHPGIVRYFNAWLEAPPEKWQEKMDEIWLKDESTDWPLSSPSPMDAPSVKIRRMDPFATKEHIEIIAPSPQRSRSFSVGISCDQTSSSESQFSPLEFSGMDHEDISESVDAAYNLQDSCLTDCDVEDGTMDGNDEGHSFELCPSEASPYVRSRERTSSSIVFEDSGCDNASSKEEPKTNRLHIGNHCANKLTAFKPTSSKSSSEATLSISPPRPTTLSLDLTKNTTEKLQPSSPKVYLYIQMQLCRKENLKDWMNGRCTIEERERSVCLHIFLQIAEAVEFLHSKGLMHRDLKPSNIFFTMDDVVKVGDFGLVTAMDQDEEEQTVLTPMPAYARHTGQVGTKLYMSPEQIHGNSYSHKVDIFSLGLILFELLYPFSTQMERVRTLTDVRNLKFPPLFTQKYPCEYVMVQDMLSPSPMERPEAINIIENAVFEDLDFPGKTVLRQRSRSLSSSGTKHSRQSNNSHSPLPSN
PABP polyA inh: blocks human PABP binding to poly(A) RNA | P11940 | fluorescence polarization | inhibition, % at 35 µM | actives 1% (n = 290,000) | AID 2014;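 also: calls also rest on retests at 20 µM and on dose response follow-up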
eIF4E-4G inh: eIF4E/eIF4G interaction inhibition in translation initiation. P63073+Q04637. TR-FRET eIF4E-eIF4GI(517-606) binding, 2 h. inhibition, % at 21.7 µM. actives 0.37% (n = 220,000). AID 782;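 active = inhibition above about 30%, limit read from the data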;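 also: 0% = full FRET control wells and 100% = background wells lacking eIF4GI fragment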
PfM18AAP inh: blocks P. falciparum M18 aspartyl aminopeptidase; inhibition, % at 7.35 µM; actives 1.2% (n = 290,000); recombinant PfM18AAP, H-Glu-NHMec fluorogenic cleavage;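 active = inhibition above the campaign mean inhibition over all tested compounds plus 3 SD, cut at about 28% in these data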;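 also: 0% = plate median of test compound wells and 100% = 2 mM ZnCl2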
eIF4H FP inh: inhibitors of RNA binding by human eIF4H. eIF4H fluorescence polarization binding assay. Q15056. AID 2012. actives 0.94% (n = 290,000). inhibition, % at 35 µM;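 also: calls also rest on retests at 20 µM and on dose response follow-up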
PABP1 MLLE inh: inhibitors of microRNA-mediated deadenylation, human PABP1 MLLE binding; GST-MLLE / FITC-PAM2 fluorescence polarization; inhibition, % at 20 µM; actives 0.36% (n = 360,000); in the data active = inhibition above about 35%, passing the limit was not always enough;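 also: plate controls were DMSO wells with GST-MLLE for no effect and wells lacking GST-MLLE protein for full effect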
* marks the source's active call; other numbers are inactive results; u = inconclusive; x = not tested or not shown; + = active, no number. Unless noted, no rule for the calls is given here.

SMILES	PERK inhibitor	PABP polyA inh	eIF4E-4G inh	PfM18AAP inh	eIF4H FP inh	PABP1 MLLE inh
Cc1ccc(-c2cc(C(=O)Nc3c(C)n(C)n(-c4ccccc4)c3=O)[nH]n2)c(O)c1	0	-11	-7	9	-3	-14
O=C(CCN1CCOCC1)NNC(=S)NC(=O)c1ccccc1	1	24	1	24	2	38*
Cc1cccc(C)c1C(O)c1ncc(-c2cccc(C(F)(F)F)c2)[nH]1 (stereo unspecified)	x	x	x	x	x	-4
COc1ccc(Nc2nc(N)nc(CSc3nccn3C)n2)cc1	0	70	1	6	90*	15
Cc1cc2cc(CNC(=O)C(C)Oc3ccccc3)ccc2n1C (stereo unspecified)	-1	24*	-4	6	73	26
CSc1nnc(-c2ccc(C(F)(F)F)nc2C)o1	1	-1	-3	-5	1	-10
COc1ccccc1CNC(=O)COC(=O)c1cc(C)nc2ccccc12	x	x	x	x	x	7
CCN(CC)CCn1c(NC(=O)c2ccccc2O)nc2ccccc21	x	-2	x	-6	-7	-9
Cc1ccc(NC(=O)COc2ccc(/C=C3/SC(=Nc4ccccc4)N(Cc4cccnc4)C3=O)cc2)cc1	-1	79*	4	3	58*	-18
Cc1ccc(CNC(=O)Nc2ccc(OC(F)(F)F)cc2)n1C	x	12	x	23	2	-11
Cc1oc(/N=C/c2ccc(Cl)cc2)c(C#N)c1C	1	68*	3	1	53*	-2
CCOC(=O)c1cnc(SCC(=O)N2CCOCC2)nc1N	-1	7	2	-9	6	17
COc1ccc(CCNCC(=O)Nc2ccc(C)c(S(=O)(=O)N(C)C)c2)cc1	0	68*	-2	-4	+	-3
CCOC(=O)CN(C(=O)COC(=O)C1=NNC(=O)CC1)c1ccc(F)cc1	x	x	x	x	x	-12
COc1ccc(/C=N/Nc2cc(C)nc(-n3nc(C)cc3C)n2)cc1	-2	-1	1	-1	-2	-6
N=C1/C(=C\c2ccc(-c3cccc(Cl)c3)o2)C(=O)N=C2SC=C(c3ccccc3)N12	1	19	1	1	4	-64
COc1ccccc1-c1noc(CCCC(=O)NC2CCCCC2)n1	x	-5	x	-1	-1	4
COc1ccc(NC(=O)CSc2nc(N)c3cc4c(nc3n2)CC(C)(C)OC4)cc1	3.2*	8	-1	8	-7	-16
CCOC(=O)CNc1c(-c2ccc(O)cc2)nc2ccc(Cl)cn12	0	30*	6	6	80*	-12
COc1ccc(NC(=O)C2(C)CCN2C2Cc3ccccc3C2)cc1OC (stereo unspecified)	x	x	x	x	x	9
CCOC(=O)c1ccc(O)c(-n2cc3c(c2-c2ccccc2)c(=O)n(C)c(=O)n3C)c1	x	x	x	x	x	-11
COc1ccccc1CNC(=O)COC(=O)c1cc(-c2ccco2)nc2ccccc12	-1	64*	0	-50	90*	-12
Cc1cnc(C=NNC(N)=S)c2cccc(N)c12	x	x	x	x	x	43*
COCCNC(=O)CN1C(=O)NC2(CCCc3cc(OC)ccc32)C1=O (stereo unspecified)	x	-5	x	1	-7	9
CNC(=O)COC(=O)c1ccc2c(c1)NC(=O)C1CCCN21 (stereo unspecified)	x	9	x	-2	0	x
O=C(O)c1cccc(S(=O)(=O)Nc2ccc3c(c2)OCO3)c1	1	12	5	5	7	38*
